Rab9 prom act = activators of Rab9 promoter; Huh7 Rab9 promoter-luciferase reporter, luminescence, 24 h; Potency, µM (series often up to 9.22 µM), actives largely listed as activators; 320,000 tested, 2.8% active; AID 485297; further: nearly all actives have a fitted effect of over 60% in size
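Using Huh7 cells stably transfected with Rab9 promoter–luciferase, compounds were incubated 24 h at 37 °C, 5% CO2; luciferase luminescence was read 10 min after reagent addition.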
SMN2 splice enh = increases expression of the SMN2 splice variant | Potency, µM (doses to about 46.1 µM), usual class: activators | HEK293 SMN2-luciferase splicing reporter, luminescence, 30-36 h | AID 1458 | 210,000 tested, 2.8% active; further: nearly all actives have a fitted effect of over 55% in size
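qHTS luciferase splicing reporter: luminescence rises when SMN2 exon 7 is included in transfected HEK293 cells. Compound exposure lasted 30-36 h at 37C, with 4.5 mM final sodium butyrate as control, followed by a ONE-Glo read.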
FLuc modulator = inhibits or activates purified firefly luciferase, miR-21 counter-screen; P08659; purified FLuc, Km substrates, luminescence inhibition; Potency, µM (doses to about 57.5 µM), hits mostly inhibitors; 360,000 tested, 6.9% active; AID 588342; further: nearly all actives have a fitted effect of over 55% in size
Target sequence (P08659 whole entry, looked up): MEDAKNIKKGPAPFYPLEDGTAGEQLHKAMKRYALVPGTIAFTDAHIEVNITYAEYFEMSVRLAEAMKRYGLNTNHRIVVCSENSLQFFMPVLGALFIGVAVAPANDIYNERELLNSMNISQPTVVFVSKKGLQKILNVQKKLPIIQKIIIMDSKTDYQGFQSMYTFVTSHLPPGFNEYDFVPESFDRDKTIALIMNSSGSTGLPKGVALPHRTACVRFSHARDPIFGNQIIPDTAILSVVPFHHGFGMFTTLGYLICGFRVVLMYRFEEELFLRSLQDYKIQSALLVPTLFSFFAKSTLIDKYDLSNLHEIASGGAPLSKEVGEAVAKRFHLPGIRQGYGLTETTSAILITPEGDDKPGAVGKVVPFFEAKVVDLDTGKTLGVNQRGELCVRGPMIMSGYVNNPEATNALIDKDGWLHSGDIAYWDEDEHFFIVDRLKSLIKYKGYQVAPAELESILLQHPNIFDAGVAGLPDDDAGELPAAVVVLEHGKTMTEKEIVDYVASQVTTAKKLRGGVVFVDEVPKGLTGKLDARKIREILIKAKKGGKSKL
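Biochemical qHTS of compounds, final roughly 60 µM downward over six points, against 10 nM purified firefly luciferase using Km concentrations of substrates (10 uM D-luciferin, 10 uM ATP) in Tris acetate pH 7.5 buffer; luminescence output.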
NPC1 prom act = activators of NPC1 promoter; Huh7 NPC1 promoter luciferase reporter, 24 h; Potency, µM (titrated, usually from 9.22 µM), usual class: activators; 320,000 tested, 2.4% active; further: nearly all actives have a fitted effect of over 60% in size
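Compounds in DMSO were transferred onto Huh7 NPC1-luciferase reporter cells pre-incubated 2 h; after 24 h at 37 °C, Amplite reagent was dispensed and luminescence recorded 10 min later.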
Luc counter = counter-screen: inhibitors of Kinase-Glo firefly luciferase | Q27757 | Kinase-Glo luciferase, ATP luminescence, 8 min | Potency, µM (series often up to 38.3 µM), actives largely listed as inhibitors | 200,000 tested, 0.28% active | AID 1379; further: nearly all actives have a fitted effect of over 60% in size
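Luminescence was the read-out, taken after 8-minute incubation at ambient temperature. Luciferase turned over luciferin with 10 uM ATP in imidazole pH 7.2 buffer containing KCl, MgCl2, Tween 20 and BSA.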
ELG1 genotox = genotoxicity induction in ELG1-luciferase HEK293T cells; HEK293T ELG1-luciferase reporter, luminescence, 16 h; Potency, µM (highest dose often 46 µM), usual class: activators; 330,000 tested, 1.3% active; further: nearly all actives have a fitted effect of over 60% in size
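Genotoxicity was scored as increased ELG1-luciferase reporter signal, measured by ONE-Glo luminescence (30 min, room temperature). Compound or vehicle exposure of the HEK293T reporter cells lasted 16 hr at 37°C.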
Each line names hits and unclear results; the compound was inactive in the other large screens; ! = not confirmed by another sample. Only some compounds are listed: those with a hit (about 7.5% of all), similar ones and a draw of the others. The call rests on the fitted dose curve; in most records, active means well fitted curve in the direction sought with a large enough effect; inconclusive means small, poorly fitted or top-dose-only effect, or another doubt; inactive means no such curve, though single readings can be large; an effect the other way counts as inactive or inconclusive.

Cc1cnn(C(=S)NCc2ccc(Cl)cc2)c1	none
Cn1c(=O)n(CCOc2ccccc2Cl)c2ccccc21	Rab9 prom act 4.5µM, SMN2 splice enh inconclusive, FLuc modulator 24µM, NPC1 prom act inconclusive, ELG1 genotox inconclusive
CN1CCN(C(=O)c2ccc(-n3c(=O)c(=O)[nH]c4ccccc43)cc2)CC1	none (no result: Rab9 prom act, SMN2 splice enh, FLuc modulator, NPC1 prom act, ELG1 genotox)
O=C(c1ccc(-c2ccccc2)cc1)C1CCCN(C(=O)c2ccncc2)C1 (stereo not drawn)	none (no result: SMN2 splice enh)
O=[N+]([O-])c1ccc(O)c(/C=N/Nc2nc3ccccc3[nH]2)c1	FLuc modulator inconclusive, ELG1 genotox 18µM
COc1ccc(O)c(/C=N/Nc2nc3ccccc3[nH]2)c1	Rab9 prom act inconclusive, SMN2 splice enh inconclusive, FLuc modulator 6.7µM, ELG1 genotox inconclusive
C/C(=N/NC(=O)c1ccc(Cn2cccn2)o1)c1cccc(NC(=O)c2ccncc2)c1	FLuc modulator inconclusive (no result: SMN2 splice enh, Luc counter)
CC(=O)Nc1cccc(/C(C)=N/NC(=O)c2ccc(O)cc2)c1	FLuc modulator inconclusive
N/C(=N\OC(=O)CCc1ccccc1)c1ccccc1Cl	FLuc modulator 23.9µM, ELG1 genotox inconclusive
Cc1cc(C)c2nc(Nc3nc(-c4ccccc4)cc(=O)[nH]3)nc(C)c2c1	FLuc modulator 1.7µM (no result: SMN2 splice enh, Luc counter)
Cc1ccc(Nc2nc(N)nc(-c3oc4ccccc4c3C)n2)cc1	SMN2 splice enh 13µM, FLuc modulator 7.6µM, NPC1 prom act inconclusive, ELG1 genotox 9.2µM
Cc1ccc(-c2nn(-c3ccccc3)cc2/C=C/C(=O)OCC(=O)NC2CC2)o1	none
C/C(=N\NC(=O)c1nn(C)cc1Br)c1cccc(NC(=O)c2ccncc2)c1	FLuc modulator 12µM
Cc1ccc(NC(=O)C2CCN(c3nc4ccccc4nc3C(F)(F)F)CC2)cc1F	none (no result: Rab9 prom act, SMN2 splice enh, NPC1 prom act, Luc counter, ELG1 genotox)
O=C(COC(=O)c1ccco1)Nc1ccccc1	FLuc modulator inconclusive
Cc1nc(N)sc1-c1csc(Nc2ccccc2)n1	Rab9 prom act 2.8µM, SMN2 splice enh 11µM, FLuc modulator 11µM, NPC1 prom act inconclusive
Cc1cc(C)c2nc(NNC(=O)c3ccc(S(=O)(=O)N4CCc5ccccc5C4)cc3)sc2c1	ELG1 genotox inconclusive
Cc1oc(C)c2c(=O)cc(-c3ccc4c(c3)OCO4)cc(OC(=O)c3ccccc3Br)c12	none (no result: Rab9 prom act, NPC1 prom act, Luc counter, ELG1 genotox)
Cc1ccsc1/C=N/Nc1ccc(C(=O)O)cc1	Rab9 prom act inconclusive, FLuc modulator 0.27µM, NPC1 prom act inconclusive, ELG1 genotox inconclusive (no result: SMN2 splice enh, Luc counter)
Cn1nnc2c(N3CCN(c4ccccc4F)CC3)ncnc21	none (no result: Rab9 prom act, SMN2 splice enh, NPC1 prom act, Luc counter, ELG1 genotox)
COc1cc(/C=N\Nc2nc(-c3ccc(C)cc3)c(NC(C)=O)s2)ccc1O	FLuc modulator inconclusive (no result: SMN2 splice enh, Luc counter)
C=CCOc1ccc2nc(NC(=O)OC)[nH]c2c1	SMN2 splice enh 11µM, FLuc modulator inconclusive, ELG1 genotox 9.2µM
Cc1cccc(OC(=O)c2cc(-c3ccc4c(c3)OCCO4)on2)c1C	FLuc modulator 5.4µM (no result: Rab9 prom act, SMN2 splice enh, NPC1 prom act, Luc counter, ELG1 genotox)
CCOC(=O)Cc1csc(NC(=O)c2csc(C)c2)n1	FLuc modulator inconclusive, ELG1 genotox inconclusive
CCOc1ncccc1C(=O)OCC(=O)c1cc(C)n(Cc2ccco2)c1C	Rab9 prom act 0.5µM, FLuc modulator 0.85µM, NPC1 prom act 0.35µM, ELG1 genotox 6.5µM
COc1ccc(CCNC(=O)c2cc(-c3ccc(C)c(C)c3)nc3ccccc23)cc1OC	FLuc modulator 2.7µM (no result: Rab9 prom act, SMN2 splice enh, NPC1 prom act, Luc counter, ELG1 genotox)
CC(NC(=O)c1ccc(NC(=O)c2nsc3ccccc23)cc1)c1ccccc1 (stereo not drawn)	FLuc modulator 3µM (no result: Rab9 prom act, SMN2 splice enh, NPC1 prom act, Luc counter, ELG1 genotox)
CCc1ccc(C2=CC(c3cccc(C)c3)n3c(nc4ccccc43)N2)cc1 (stereo not drawn)	FLuc modulator 1.2µM (no result: Rab9 prom act, SMN2 splice enh, NPC1 prom act, Luc counter, ELG1 genotox)
CCOc1ccc(-c2nc3ccccc3c(=O)o2)cc1	Rab9 prom act 1.4µM, SMN2 splice enh 16µM, FLuc modulator 0.43µM, NPC1 prom act 3.5µM, ELG1 genotox inconclusive
CCN(c1ccccc1)S(=O)(=O)c1nnc(NC(=O)c2ccccc2OC)s1	FLuc modulator 1.69µM! (no result: SMN2 splice enh, Luc counter)
O=S(=O)(c1ccc(Cl)s1)N1CCCc2cccc(O)c21	Rab9 prom act 4µM, FLuc modulator 11µM, NPC1 prom act inconclusive
Cc1ccnc(NC(=O)c2cccc(S(=O)(=O)N3CCN(c4ccccc4)CC3)c2)c1	Rab9 prom act inconclusive, FLuc modulator 1.9µM, ELG1 genotox inconclusive (no result: SMN2 splice enh, Luc counter)
Cc1ccc(C(=O)Nc2cc([N+](=O)[O-])ccc2F)s1	FLuc modulator inconclusive
COc1ccc([C@H]2CC(=O)C=C(c3cccc(NC(C)=O)c3)C2)cc1	none (no result: SMN2 splice enh, Luc counter)
Cc1nn2c(N)c(C#N)cnc2c1-c1ccccc1	FLuc modulator inconclusive, ELG1 genotox inconclusive
C/C(=N\NC(=O)c1ccc(Br)cc1)c1cccc(NC(=O)c2cccnc2)c1	SMN2 splice enh inconclusive, FLuc modulator 12µM
Cc1cc(=O)oc2cc(OCC(=O)Nc3cccc(S(=O)(=O)N(C)C)c3)ccc12	none
N#C/C(=C\c1ccc(N2CCCCC2)o1)C(N)=O	FLuc modulator inconclusive (no result: SMN2 splice enh)
O=C(CSc1ncnc2sc3c(c12)CCCC3)c1ccco1	Rab9 prom act inconclusive, FLuc modulator 12µM
COc1ccc(C(=O)Oc2ccc(/C=N/O)cc2)cc1	FLuc modulator 6.01µM
CCC(CC)C(=O)Nc1nnc(S(=O)(=O)N(C)c2cc(C)cc(C)c2)s1	none (no result: Rab9 prom act, SMN2 splice enh, NPC1 prom act, Luc counter, ELG1 genotox)
COc1ccc(CNC(=O)Cn2nnc(-c3ccc(C(F)(F)F)cc3)n2)cc1	none (no result: Rab9 prom act, SMN2 splice enh, NPC1 prom act, Luc counter, ELG1 genotox)
C/C(=N\NC(=O)c1cccc(N/N=C(\C)c2ccccc2)c1)c1ccccc1	Rab9 prom act inconclusive, SMN2 splice enh 20µM, FLuc modulator 13µM, NPC1 prom act inconclusive
CC(C)Cc1csc(NC(=O)c2ccc(Br)cc2)c1C(=O)O	FLuc modulator 27µM (no result: SMN2 splice enh, Luc counter)

Bioassay records as filed in PubChem.
